Data: PubChem BioAssay AID602350 (Broad Institute, 2012)
Results with a measured potency or affinity are listed apart. Values without a mark were called inactive.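 Rule for the calls: active = absorbance falls by 30% or more versus neutral controls, with a potency fitted within twice the top valid dose; inconclusive = no clear call, values can overlap the other calls; inactive = change opposite to expected direction, plus the rest.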

These molecules were tested against Protein disulfide-isomerase (Homo sapiens) (UniProt P07237) (assay: PDI inhibitors, insulin aggregation turbidity, dose response, biochemical, absorbance, cherry-picked samples (AID 602350;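 note: 0% = neutral controls and -100% = rutin hydrate positive control wells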)). Settings: recombinant PDI insulin aggregation, absorbance 650 nm, 90 min; series mostly up to 19.5 µM; activity change, negative = inhibition: at the top concentration.
Sequence of Protein disulfide-isomerase (Homo sapiens) (P07237 whole entry, looked up): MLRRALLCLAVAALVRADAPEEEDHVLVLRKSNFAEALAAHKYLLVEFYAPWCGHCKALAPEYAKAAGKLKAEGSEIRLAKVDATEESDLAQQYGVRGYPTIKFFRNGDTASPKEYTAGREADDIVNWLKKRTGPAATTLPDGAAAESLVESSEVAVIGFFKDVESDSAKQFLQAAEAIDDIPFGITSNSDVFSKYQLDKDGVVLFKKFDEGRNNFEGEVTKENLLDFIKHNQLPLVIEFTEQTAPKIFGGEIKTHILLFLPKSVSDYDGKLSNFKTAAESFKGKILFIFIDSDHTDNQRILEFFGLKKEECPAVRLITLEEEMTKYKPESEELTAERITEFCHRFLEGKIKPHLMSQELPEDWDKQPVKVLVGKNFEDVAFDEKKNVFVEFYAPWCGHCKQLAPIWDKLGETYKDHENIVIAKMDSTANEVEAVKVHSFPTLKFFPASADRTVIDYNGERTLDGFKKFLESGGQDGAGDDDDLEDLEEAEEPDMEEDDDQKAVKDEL

Row | Structure (SMILES) | activity change, negative = inhibition [%]
1 | CCOC(C(=O)OCCCN(CC)CC)(c1ccccc1)c1ccccc1 | 8.02
2 | CN1CCN(CCOC2c3ccccc3CSc3ccc(Cl)cc32)CC1 (stereo unspecified) | -3.03
3 | CCOC(=O)C1(CCOc2ccccc2)CCN(Cc2cccc(O)c2)CC1 | -12.9
4 | C[C@H]1CCCC(=O)CCCCCc2cc(O)cc(O)c2C(=O)O1 | 8.5
5 | NC(=O)CSc1nnc([C@@H](N)Cc2c[nH]c3ccccc23)o1 | -3.03
6 | CC(Cc1ccc(O)cc1)NCC(O)c1ccc(O)c(O)c1 (stereo unspecified) | -11.8
